Screens from PubChem.
MITF inh: MITF inhibitors, primary screen, biochemical, AlphaScreen, human; actives 0.91% (n = 650,000); AlphaScreen MITF homodimerization, bead proximity signal; inhibition, % at 2.6 µM; Microphthalmia-associated transcription factor (Homo sapiens), O75030; in the data active = inhibition above about 50%;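 also: 0% = vehicle wells with protein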
FBW7 activator: FBW7 E3 ligase activators, primary screen, biochemical, AlphaScreen, human; normalized activity (activation), % at 26.1 µM; F-box/WD repeat-containing protein 7 (Homo sapiens), Q969H0; AID 1259310, 2017; AlphaScreen FBW7–phospho-cyclin E peptide binding, activator screen; actives 0.13% (n = 650,000); in the data active = normalized activity above about 1.9%;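 also: purified mutant Fbw7 with reduced substrate affinity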
GPR151 activ: activators of human GPR151, primary screen, cell-based, PathHunter beta-arrestin, luminescence; PathHunter beta-arrestin GPR151 cells; activation, % at 11.2 µM; actives 1% (n = 650,000); G-protein coupled receptor 151 (Homo sapiens), Q8TDV0; in the data active = activation above about 4.9%;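 also: 0% = median of compound wells and 100% = cells with positive control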
TEAD-YAP block: TEAD-YAP interaction inhibition, primary screen, TEAD-YAP interaction inhibitor project, luminescence, HEK-TIYL cells; TEAD-Gal4/YAP UAS-luciferase luminescence; actives 1.4% (n = 640,000); AID 1259422, 2018; inhibition, % at 9.12 µM; in the data active = inhibition above about 32%;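 also: 0% = median of test compound wells and 100% = reference inhibitor wells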
GPR151 confirm: GPR151 activators, triplicate retest, confirmation, cell-based, PathHunter beta-arrestin, luminescence; activation, % at 11.2 µM; shares compounds with GPR151 activ; GPR151 PathHunter beta-arrestin cells, 90 min; % of EA-reagent control over plate median; 6,700 tested, under 10 active; AID 1508609, 2020;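 active = mean percent activation across replicates above the confirmation screen cutoff of 4.91%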
GPR119 ag: GPR119 activators in beta-arrestin cells, counter-screen for GPR151 activator project, cell-based, PathHunter beta-arrestin, luminescence, triplicate; shares compounds with GPR151 activ; 90 min; 0 = compound-well median, 100 = enzyme-acceptor control; activation, % at 11.2 µM; actives 0.3% (n = 6,700);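 active = mean percent activation in the counterscreen above 29.09%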;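 also: counterscreen on off-target GPR119 to flag nonselective hits from the GPR151 activator screen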
Target sequence (Q8TDV5 whole entry, looked up): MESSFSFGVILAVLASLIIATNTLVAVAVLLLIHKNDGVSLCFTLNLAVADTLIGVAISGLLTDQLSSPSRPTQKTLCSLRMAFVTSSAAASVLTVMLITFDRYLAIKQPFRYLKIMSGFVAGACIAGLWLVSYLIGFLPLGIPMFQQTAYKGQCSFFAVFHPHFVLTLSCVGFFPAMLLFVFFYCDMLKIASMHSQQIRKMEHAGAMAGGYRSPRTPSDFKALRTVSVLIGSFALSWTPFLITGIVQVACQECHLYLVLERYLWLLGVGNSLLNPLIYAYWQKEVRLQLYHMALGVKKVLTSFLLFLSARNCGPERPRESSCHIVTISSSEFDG
* marks the source's active call; other numbers are inactive results; · = not tested or not shown; ! = not confirmed by another sample. An excerpt weighted towards active compounds, which were near 3.5% of everything screened.

SMILES	MITF inh	FBW7 activator	GPR151 activ	TEAD-YAP block	GPR151 confirm	GPR119 ag
CN(CCc1ccccn1)C(=O)c1ccc(N2CC3CC(C2)c2cccc(=O)n2C3)c(NC(=O)c2cccs2)c1 (centres undefined)	7	0	7.4*	2	-1	-3
CCCCN=CC1=C(O)CC(C)(C)CC1=O	16	0	2	-4	·	·
COC(=O)C(NS(=O)(=O)c1ccc([N+](=O)[O-])cc1)c1ccccc1 (centres undefined)	-2	0	9.3*	9	0	3
O=C(CSc1nc2ccccc2o1)N1CCC(Cc2ccccc2)CC1	1	1	-1	5	·	·
CCOc1ccc(/C=C/c2c([N+](=O)[O-])c(=O)n(C)c(=O)n2C)cc1	-4	0	1	13	·	·
CC(=O)Nc1cccc(-c2csc(Nc3ccc(C)cc3)n2)c1	-6	0	10*	-71	0	11
O=C(NCCC1CCCCN1S(=O)(=O)c1ccccc1)Nc1ccc(Cl)cc1 (centres undefined)	8	0	8.1*	6	-1	-11
CSCCC(=O)N1CCCC(C(=O)Nc2ccc(-c3cccc(F)c3)cc2)C1 (centres undefined)	5	0	2	-7	·	·
CCN1CCN(Cc2nc(N)nc(Nc3ccccc3)n2)CC1	5	0	6.1*	8	0	13
CCC(=O)Nc1nc(C)c(-c2csc(Nc3cc(OC)ccc3OC)n2)s1	16	0	0	6	·	·
COc1ccccc1/C=C/CN1CCN(Cc2ccccc2)CC1	38	0	0	-2	·	·
Cn1nc(-c2ccc(Cl)cc2)cc1NC(=O)Cn1c2ccccc2c(=O)c2ccccc21	0	1	0	-3	·	·
Cc1cc(OC(C)C(=O)NNC(=O)Nc2cccc(Cl)c2Cl)ccc1[N+](=O)[O-] (centres undefined)	19	0	6.1*	-6	0	4
Cc1ccc(C(=O)Nc2cccc(NC(=O)c3ccc(F)cc3)c2)cc1[N+](=O)[O-]	7	0	1	-9	·	·
CC1=C(C(=O)Nc2ccc(F)cc2)C(c2ccc(N(C)C)cc2)C2=C(CC(C)(C)CC2=O)N1 (centres undefined)	14	0	5.6*	-34	0	4
O=C(Nc1sc2c(c1C(=O)Nc1cccc(Cl)c1)CCCC2)c1cccs1	-4	0	1	1	·	·
Cc1nc(N)sc1C(=O)N/N=C/c1c(F)cccc1Cl	1	0	-2	-10	·	·
CCOC(=O)C1CCN(C(=O)C(C)(C)Oc2ccc(Cl)cc2)CC1	-1	0	5.7*	-2	0	7
CN(C)CCCOc1nn(Cc2ccccc2)c2ccccc12	0	0	6.2*!	-10	1	-5
O=C(c1ccccc1F)N1CCC(O)(c2cccnc2)CC1	29	0	4	-3	·	·
Nn1c(SCC(=O)Nc2ccc(OCc3ccccc3)cc2)nnc1-c1ccco1	6	0	5.0*	0	-1	-2
O=S(=O)(Nc1nc2ccc(S(=O)(=O)N3CCCCC3)cc2s1)c1ccccc1	19	0	5.3*	3	-1	-9
CCOC(=O)C1CCN(C(=O)c2ccccc2-c2ccccc2C(=O)O)CC1	-12	0	0	-7	·	·
COc1ccc(S(=O)(=O)N2CCN(c3ccccc3F)CC2)cc1	22	0	0	-11	·	·
N#CCn1cnc2c(nnn2-c2cccc(F)c2)c1=O	-3	0	6.1*	10	0	-7
SMILES	MITF inh	FBW7 activator	GPR151 activ	TEAD-YAP block	GPR151 confirm	GPR119 ag
Cc1ccc(NC(=O)CCNc2c(N3CCCC3)c(=O)c2=O)cc1Cl	-5	0	12*	2	1	-4
O=C(NCc1ccco1)c1ccc(-c2ccccc2)cc1	9	0	-1	-32	·	·
CCOC(=O)C1CCCCN1Cc1cc(C)c(OC)cc1C (centres undefined)	36	0	4.9*	-2	-1	-14
CCOc1ccc(O)c(/C=N/NC(=O)/C(=C\c2cccs2)NC(=O)c2ccccc2)c1	-1	0	0	8	·	·
COc1ccc(CNC(=O)c2ccc([N+](=O)[O-])c(C)c2)cc1	8	0	0	-8	·	·
C=CCO/N=C1\CC(C)(C)C(C(=O)OC)C(=O)C1C(=O)CCC (centres undefined)	15	1	-1	4	·	·
COc1ccc(C2CC(=O)c3c([nH]c(C(=O)OCCSC)c3C)C2)cc1 (centres undefined)	18	0	1	-3	·	·
Cc1cc(C)c(S(=O)(=O)N(CC(=O)NCc2cccnc2)C2CCCCC2)c(C)c1	-6	0	1	-4	·	·
CCOc1ccc(C(=O)Nc2cccc(-c3nc4ccccc4o3)c2C)cc1Br	-1	0	1	0	·	·
Cc1csc(NC(=O)/C=C/c2cccc(Cl)c2)n1	4	0	5.0*	-35	0	-12
CC[n+]1ccccc1/C=C/N(C(C)=O)c1ccccc1	10	1	0	-9	·	·
CC(C)NC(=O)C1CCCN(S(=O)(=O)c2cccs2)C1 (centres undefined)	-7	0	0	2	·	·
CC1(c2ccc([N+](=O)[O-])cc2)NC(=O)NC1=O (centres undefined)	10	0	1	8	·	·
COCCO[C@H]1[C@H](NC(=O)C(C)C)c2ccccc2C12CCN(C(=O)CCC(C)C)CC2	21	0	5.2*	4	0	8
COc1ccc(C(=O)N2CCN(Cc3c[nH]c4ccccc34)CC2)cc1OC	17	0	1	9	·	·
CCOC(=O)c1c(C)[nH]c(C(=O)C(C)Nc2cc(NC(C)=O)ccc2OC)c1C (centres undefined)	1	0	-2	1	·	·
COc1cc(NC(=O)c2ccc3nc(-c4cccc(C(C)=O)c4)sc3c2)cc(OC)c1OC	7	0	13*	-27	1	2
O=C(CCCC(=O)Nc1ccc(Cl)cc1)Nc1ccc(Cl)cc1	-1	0	14*	5	0	-6
CCC(=O)Nc1ccc2nc(SCC(=O)Nc3cccc(C(C)=O)c3)sc2c1	20	1	-2	2	·	·
COCCN1Cc2cc3cc(C)ccc3nc2OCC1=O	14	0	7.2*	-2	1	-4
COc1ccccc1/C=N/NC(=O)c1[nH]nc(-c2ccccc2)c1C	10	0	-2	-59	·	·
